Experimental findings from PubChem BioAssay (Tox21) are described below.

Unmarked numbers belong to inactive results. Inconclusive results are not listed. The source made the active and inactive calls. Unless noted, the call rests on the fitted dose curve; in most records, active means well fitted curve in the direction sought with a large enough effect in the repeat runs; inconclusive means weak or mixed curves; inactive means no such curve, though single readings can be large; an effect the other way counts as inactive or inconclusive.

The target of assay [1] is Luciferin 4-monooxygenase (Photinus pyralis) (UniProt P08659). Briefly: qHTS assay to identify small molecule inhibitors of firefly luciferase (AID 1224835). Further: nearly all actives have a fitted effect of over 25% in size. In short, it runs like this:
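Inhibition of purified Photinus luciferase is measured by luminescence. Substrate levels (D-luciferin, ATP) sit at their KM values. Each compound is tested in a concentration series.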
In general terms: In qHTS, concentration-response curves come from the screen itself.

Assay [2] in a line: qHTS assay to identify small molecule agonists of the constitutive androstane receptor (CAR) signaling pathway - cell viability counter screen (AID 1224836). Further: nearly all actives have a fitted effect of over 45% in size. In short, it runs like this: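 HepG2 cells stably carrying hCAR and a CYP2B6-2.2kb reporter were plated 4 h, then given compounds at 15 concentrations plus PK11195 (final 0.75 uM). After 23 h at 37 C, viability was read by CellTiter-Fluor fluorescence.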

The nature of assay [3]: qHTS assay to identify small molecule antagonists of the constitutive androstane receptor (CAR) signaling pathway - cell viability counter screen (AID 1224837). Further: nearly all actives have a fitted effect of over 45% in size. The method, boiled down: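 CITCO at 50 nM final was added alongside compounds (15 concentrations) to double-stable hCAR/CYP2B6-2.2kb HepG2 cells. Following 23 hr at 37 C, cell viability was quantified by CellTiter-Fluor fluorescence intensity.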

Assay [4] concerns the target Nuclear receptor subfamily 1 group I member 3 (Homo sapiens) (UniProt Q14994). Briefly: qHTS assay to identify small molecule antagonists of the constitutive androstane receptor (CAR) signaling pathway (AID 1224838). Further: nearly all actives have a fitted effect of over 40% in size. Further: potency means the concentration at half of the fitted maximal effect. The method, boiled down: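 Inhibition of CITCO-driven (50 nM final) CYP2B6 reporter expression is measured in HepG2 cells stably carrying hCAR. Fifteen compound concentrations are applied for 24 h at 37 C, followed by luciferase luminescence.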

The target is the same in assay [5]. Briefly: qHTS assay to identify small molecule agonists of the constitutive androstane receptor (CAR) signaling pathway (AID 1224839). Further: nearly all actives have a fitted effect of over 15% in size. In short, it runs like this:
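HepG2 cells stably expressing hCAR and a CYP2B6-2.2kb luciferase reporter were treated with compounds at 15 concentrations plus 0.75 uM PK11195 (final) for 24 h at 37 C; luminescence was read after ONE-Glo addition.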

A short description of assay [6]: qHTS assay to identify small molecule antagonists of the estrogen related receptor signaling pathway with the pleiotropic PPARgamma coactivator (PGC) from Tox21 10K library - cell viability counter screen (AID 1224840; active means well fitted cell-killing curve with a large enough effect in the repeat runs, not every such curve was filed as active; further: nearly all actives have a fitted effect of over 40% in size). In short, it runs like this: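 Readout: fluorescence intensity from CellTiter-Fluor after 30 min at 37 C/5% CO2. Preceded by 17.5 h treatment of PGC/ERR cells with DMSO-dissolved compounds, added 6 h post-seeding.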

The target of assay [7] is Thyrotropin receptor (Homo sapiens) (UniProt P16473). Briefly: qHTS assay to identify small molecule agonists of the thyroid stimulating hormone receptor (TSHR) signaling pathway (AID 1224843; calls by dose curve; further: nearly all actives have a fitted effect of over 45% in size). The method, boiled down: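 Agonist activity read as cAMP rise via d2/cryptate HTRF competition, 1 h room-temperature detection, in HEK293 cells expressing TSHR. Fifteen-point titrations, each run in triplicate, with a 30 min room-temperature incubation beforehand.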

Assay [8] in a line: qHTS assay to identify small molecule agonists of the hypoxia (HIF-1) signaling pathway - cell viability counter screen (AID 1224844; calls by dose curve; further: nearly all actives have a fitted effect of over 50% in size). The method, boiled down: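 In this counter screen, HRE-bla ME-180 cell viability after 17 hrs of compound exposure at 37C was read by CellTiter-Glo luminescence, multiplexed with the beta-lactamase reporter measurement.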
The nature of assay [9]: qHTS assay to identify small molecule agonists of H2AX (AID 1224845; active means well fitted activation curve with a large enough effect in the signal ratio in the repeat runs, not every such curve was filed as active; the % refers to the signal ratio). In short, it runs like this: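 Phospho-H2AX Ser139 measured by HTRF (ex 320 nm; em 665 and 620 nm) after 24 hr antibody incubation. Compounds, 15 concentrations, 0.76% DMSO, were applied to CHO-K1 cells for 3hr at 37C before lysis.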
Assay [10] is described as follows: qHTS assay to identify small molecule agonists of the hypoxia (HIF-1) signaling pathway (AID 1224846; active means well fitted activation curve with a large enough effect in the signal ratio in the repeat runs, not every such curve was filed as active; the % refers to the signal ratio). In short, it runs like this:
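ME-180 HRE-bla reporter cells; compounds in DMSO, 17 h at 37C; read-out beta-lactamase via CCF4-AM FRET.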

Assay [11] in a line: qHTS assay to identify small molecule agonists of H2AX - cell viability counter screen (AID 1224847; calls by dose curve; further: top concentration of the series differs between compounds; nearly all actives have a fitted effect of over 30% in size). The method, boiled down: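 Wild-type CHO-K1 cells (10% FBS medium) were plated overnight at 37C, exposed to compounds at 15 concentrations for 3 hr at 37C (0.76% DMSO final), and viability was read as CellTiter-Glo luminescence after 30 min at room temperature.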
The nature of assay [12]: qHTS RealTime-Glo MT Cell Viability Assay in HepG2 cells - 24 hour (AID 1224867). Further: nearly all actives have a fitted effect of over 50% in size. The method, boiled down: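 Tox21 10K library screened in qHTS format on HepG2 cells carrying RealTime-Glo reagents. Compounds were added after a 5 h preincubation, and the luminescent signal from continuous culture was measured repeatedly during 40 h treatment.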
The nature of assay [13]: qHTS RealTime-Glo MT Cell Viability Assay in HEK293 cells - 32 hour (AID 1224868). Further: top concentration of the series differs between compounds; nearly all actives have a fitted effect of over 50% in size. The method, boiled down: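 Luminescence generated by NanoLuc from substrate produced by living HEK293 cells served as the viability signal. Each value reflects the reading at its stated time point during continuous 40 h compound exposure at 37 C.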
Assay [14] is described as follows: A CellTox Green Cytotoxicity Assay to monitor cytotoxicity in HEK293 cells - 0 hour (AID 1224869). Further: nearly all actives have a fitted effect of over 50% in size. In short, it runs like this:
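Real-time, in one plate: 600 HEK293 cells/well with dead-cell DNA dye, pinned compound after 5 h, 37 C incubation over 40 h; viable cells give no appreciable fluorescence.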

Assay [15] can be described thus: qHTS RealTime-Glo MT Cell Viability Assay in HepG2 cells - 40 hour (AID 1224870). Further: nearly all actives have a fitted effect of over 50% in size. The method, boiled down:
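Real-time viability: cells seeded at 600 per well together with NanoLuc and cell-permeant prosubstrate, compounds added after 5 h incubation. Luminescence tracked at 0, 8, 16, 24, 32 and 40 h of exposure.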

Assay [16] in a line: qHTS assay to identify small molecule antagonists of the estrogen related receptor (ERR) signaling pathway from Tox21 library - cell viability counter screen (AID 1224834). Further: nearly all actives have a fitted effect of over 30% in size. The method, boiled down:
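Counter screen run in ERR cells (2,000 cells/well): cells pre-incubated 6 h, then treated with compounds for 17.5 h at 37 C. Fluorescence was read 30 min after CellTiter-Fluor addition.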

Assay [17] in a line: qHTS assay to identify small molecule antagonists of the estrogen related receptor signaling pathway with the pleiotropic PPARgamma coactivator (PGC) from Tox21 10K library (AID 1224841; call rule not given here). In short, it runs like this:
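One-Glo luminescence, measured after half an hour at room temperature, quantified reporter output of PGC/ERR cells. These had been plated at 2,000 per well, incubated 6 h, dosed with compounds in DMSO, then kept 18 h at 37 C.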

The nature of assay [18]: qHTS assay to identify small molecule agonists of the estrogen related receptor signaling pathway with the pleiotropic PPARgamma coactivator (PGC) from Tox21 10K library (AID 1224842). Further: nearly all actives have a fitted effect of over 15% in size. In short, it runs like this: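 Luminescence from One-Glo (30 min, room temperature) measured after PGC/ERR cells had 18 h at 37 C with pinned compound (23 nL in DMSO). Cells had been seeded at 2,000 per well and pre-incubated 6 h.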

Assay [19] can be described thus: qHTS assay to identify small molecule antagonists of the estrogen related receptor (ERR) signaling pathway from Tox21 library (AID 1224848). Further: nearly all actives have a fitted effect of over 50% in size. The method, boiled down: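 Luciferase luminescence (ONE-Glo, 30 min room temperature) was the read-out. Cells of the NTP-supplied ERR line, 2,000 per well, were given 6 h at 37 C before compound addition in DMSO and 18 h exposure at 37 C.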

Assay [20] can be described thus: qHTS assay to identify small molecule agonists of the estrogen related receptor (ERR) signaling pathway from Tox21 library (AID 1224849; calls by dose curve; further: nearly all actives have a fitted effect of over 15% in size). The note with it: ERR reporter cell line, ONE-Glo luciferase, 18 h; at 92.4 µM (top of the series) unless noted. The method, boiled down: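 Luciferase activity in ERR pathway reporter cells served as the agonist readout; exposure lasted 18 h at 37 C, with ONE-Glo detection after 30 min at room temperature.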
On the % scale 0 is the no-effect control and ±100 the full control effect.

Nuclear receptor subfamily 1 group I member 3 (Homo sapiens), sequence (Q14994 whole entry, looked up): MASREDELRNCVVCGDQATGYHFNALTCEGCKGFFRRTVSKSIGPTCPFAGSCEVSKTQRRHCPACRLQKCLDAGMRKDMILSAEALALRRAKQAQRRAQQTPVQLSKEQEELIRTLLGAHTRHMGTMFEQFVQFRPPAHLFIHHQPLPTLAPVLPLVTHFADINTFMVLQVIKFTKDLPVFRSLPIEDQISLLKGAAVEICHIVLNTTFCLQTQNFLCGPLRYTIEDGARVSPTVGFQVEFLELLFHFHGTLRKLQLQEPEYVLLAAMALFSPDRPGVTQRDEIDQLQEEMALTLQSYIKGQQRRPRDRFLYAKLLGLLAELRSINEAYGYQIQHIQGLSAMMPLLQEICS
Thyrotropin receptor (Homo sapiens), sequence (P16473 whole entry, looked up): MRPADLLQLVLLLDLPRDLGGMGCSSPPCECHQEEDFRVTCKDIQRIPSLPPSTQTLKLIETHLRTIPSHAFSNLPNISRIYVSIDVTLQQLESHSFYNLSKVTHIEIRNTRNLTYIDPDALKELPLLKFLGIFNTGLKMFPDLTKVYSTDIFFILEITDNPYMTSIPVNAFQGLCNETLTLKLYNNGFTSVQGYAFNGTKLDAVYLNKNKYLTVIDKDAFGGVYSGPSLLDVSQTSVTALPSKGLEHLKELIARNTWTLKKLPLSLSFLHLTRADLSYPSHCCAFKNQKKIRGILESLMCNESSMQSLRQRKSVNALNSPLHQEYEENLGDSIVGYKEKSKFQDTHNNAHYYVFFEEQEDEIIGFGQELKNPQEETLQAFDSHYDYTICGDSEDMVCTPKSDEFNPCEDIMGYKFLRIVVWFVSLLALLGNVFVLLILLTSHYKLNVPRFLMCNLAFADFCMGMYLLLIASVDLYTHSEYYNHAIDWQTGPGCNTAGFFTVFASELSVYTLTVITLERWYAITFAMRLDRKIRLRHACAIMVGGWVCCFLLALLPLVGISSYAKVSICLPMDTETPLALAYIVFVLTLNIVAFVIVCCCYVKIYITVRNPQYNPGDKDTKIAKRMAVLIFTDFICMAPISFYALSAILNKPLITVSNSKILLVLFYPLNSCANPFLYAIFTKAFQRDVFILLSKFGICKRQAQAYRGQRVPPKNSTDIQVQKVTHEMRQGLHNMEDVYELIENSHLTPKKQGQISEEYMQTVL
Luciferin 4-monooxygenase (Photinus pyralis), sequence (P08659 whole entry, looked up): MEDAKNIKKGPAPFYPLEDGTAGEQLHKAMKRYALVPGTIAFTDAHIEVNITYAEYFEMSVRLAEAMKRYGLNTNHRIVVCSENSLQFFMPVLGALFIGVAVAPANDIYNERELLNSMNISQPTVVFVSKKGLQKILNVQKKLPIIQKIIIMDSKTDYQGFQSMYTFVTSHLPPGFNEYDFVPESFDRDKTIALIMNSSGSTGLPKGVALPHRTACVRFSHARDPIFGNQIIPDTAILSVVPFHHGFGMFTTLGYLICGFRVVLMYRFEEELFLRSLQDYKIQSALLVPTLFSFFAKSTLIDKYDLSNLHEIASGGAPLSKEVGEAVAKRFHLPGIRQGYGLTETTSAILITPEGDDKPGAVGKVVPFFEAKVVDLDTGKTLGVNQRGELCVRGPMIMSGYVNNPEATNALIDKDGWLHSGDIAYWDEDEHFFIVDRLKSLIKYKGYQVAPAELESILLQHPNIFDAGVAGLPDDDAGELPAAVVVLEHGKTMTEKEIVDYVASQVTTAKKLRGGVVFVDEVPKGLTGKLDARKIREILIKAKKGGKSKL

With `CCCOCCC`, the Potency entry in [1], in assay [2], in assay [3], in [4], in assay [5] and in [6] was “inactive” throughout. For the same compound, the Potency entry in assay [7], in [8], in assay [9], in assay [11], in assay [12] and in assay [13] was “inactive” in each case. The Potency result in [14] and in [15] was “inactive” each time. The outcome in assay [10] was inactive.
On to `CCCCCCC`, for which the Potency entry in [1], in assay [2], in assay [3], in [4], in assay [5] and in assay [6] was “inactive” each time. Further, the Potency entry in assay [8], in assay [9], in assay [11], in assay [13], in assay [14] and in assay [15] was “inactive” each time. Also, in assay [10], the compound was called inactive.
For `CN1[C@@H]2CC[C@H]1CC(OC(=O)c1c[nH]c3ccccc13)C2` (stereo partly drawn), the Potency result in assay [1], in assay [2], in assay [3], in assay [4], in assay [5] and in assay [6] was “inactive” in each case. Moreover, the Potency entry in assay [7], in assay [8], in assay [9], in assay [11], in assay [12] and in [13] was “inactive” in each case. Moreover, the Potency result in assay [14] and in assay [15] was “inactive” in each case.
Consider `O=C1Nc2ccc([N+](=O)[O-])cc2C1=O`, for which the Potency entry in assay [1], in assay [2], in assay [3], in [4], in [5] and in assay [6] was “inactive” in each case. Moreover, the Potency entry in [8], in assay [9], in assay [11], in assay [12] and in [14] was “inactive” in each case. Besides, the result in assay [10] was inactive.
In the case of `CC(C)(C)c1cccc(O)c1`, the Potency result in [16], in assay [2], in assay [3], in assay [6], in assay [17] and in assay [18] was “inactive” each time. In addition, the Potency entry in [7], in assay [8], in assay [9], in [11], in assay [19] and in assay [12] was “inactive” throughout. Moreover, the Potency entry in [13], in [14] and in assay [15] was “inactive” in each case. Moreover, the outcome in [10] was inactive. Also, the activity change, positive = activation in [20] is 1.25%.
As for `NS(=O)(=O)c1cc(-c2nn[nH]n2)c(NCc2cccs2)cc1Cl`, the Potency result in assay [1], in assay [3], in [5], in assay [6], in assay [7] and in assay [8] was “inactive” in each case. The Potency result in [9], in assay [11], in assay [12], in assay [13], in [14] and in [15] was “inactive” each time. Besides, the Potency in assay [4] is 23.7 µM (active). Further, the compound was called inactive in [10].
As to `CC(=O)Oc1cc(C(C)C)c(OCCN(C)C)cc1C`, the Potency result in [1], in assay [3], in [4], in assay [6], in assay [8] and in assay [9] was “inactive” throughout. Moreover, the Potency result in assay [11], in [12], in assay [14] and in assay [15] was “inactive” in each case.
Turning to `Cc1ccc([N+](=O)[O-])c(N)c1`, the Potency result in [2], in [3], in assay [4], in assay [5], in assay [6] and in assay [17] was “inactive” throughout. The Potency entry in assay [18], in assay [7], in [8], in assay [9], in assay [11] and in assay [19] was “inactive” in each case. Also, the Potency result in assay [12], in assay [13], in assay [14] and in [15] was “inactive” in each case. Also, in assay [10], the call was inactive. Also, the activity change, positive = activation in [20] was -10.6%.
